{
  "source": "PubChem BioAssay (NCI)",
  "note": "“And” between values parts separate entries of the source, which are not always exact repeats. Equal values may be shown once. This is part of a sample that, as a whole, favours compounds with a hit. Of some 83,000 tested, about 20% had one in any assay.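 96-well plates, one dose, 48 hours. Percent growth reported; active if below 10.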 The source made the active and inactive calls.",
  "data": [
    {"tested_on": "HL-60(TB) leukemia", "assay": "NCI-60 one-dose screen, 48 h (100 = growth as untreated, 0 = no growth, -100 = all killed)", "settings": "10 µM unless noted", "values": [
      {"compound": "S=C1CCSC(=S)N1CCCN1C(=S)CCSC1=S", "growth": "36.5% (inactive)"},
      {"compound": "Cc1cc(C)n(Cc2cc(C(C)(C)C)cc(C(C)(C)C)c2)c(=O)c1C#N", "growth": "100% (inactive)"},
      {"compound": "CC(=O)Nc1ccc(/C=C/C(=O)c2ccccc2)cc1", "growth": "79% (inactive)"},
      {"compound": "CCOC(=O)Nc1nc2ccccc2[nH]1", "growth": "101% (inactive) and -38.2% (active)"},
      {"compound": "CC(=O)OC[C@]12CCC(C)(C)C[C@H]1[C@@]1(O)[C@H](O)C[C@@H]3[C@@]4(C)CCCNC(C)(C)[C@@H]4CC[C@@]3(C)[C@]1(C)CC2", "growth": "105% (inactive)"},
      {"compound": "O=C(Nc1ccc(Cl)cc1)c1cc2ccccc2cc1OP(=O)(O)O", "growth": "37.3% (inactive)"},
      {"compound": "COc1ccc(-c2nc3sc4c(c3c(=O)[nH]2)CCCC4)c2ccccc12", "growth": "-24.7% (active)"},
      {"compound": "Fc1ccc(CNc2c3ccccc3nc3ccccc23)c(F)c1", "growth": "58.3% (inactive)"},
      {"compound": "COc1ccc(C2c3sc4c(F)cccc4c3Oc3nc[nH]c(=O)c32)cc1", "note": "(stereo not given)", "growth": "-44.6% (active)"},
      {"compound": "CCC(O)c1ccc(Br)cc1NC(=O)c1cccc(Cl)c1", "note": "(stereo not given)", "growth": "-6.38% (active)"},
      {"compound": "COc1ccc2nc(NC(=O)CSc3nnc4n3S(=O)(=O)c3ccccc3N4C)sc2c1", "growth": "53.8% (inactive)"},
      {"compound": "N#Cc1c(NC(=O)c2cccc(Br)c2)sc2c1CCCC2", "growth": "62.4% (inactive)"},
      {"compound": "N#CC1c2ccccc2C=CN1C(=O)CCCl", "note": "(stereo not given)", "growth": "65.5% (inactive)"},
      {"compound": "COc1ccc2cc3[n+](cc2c1OC)CCc1cc2c(cc1-3)OCO2", "growth": "75.4% (inactive) and 70.1% (inactive)"},
      {"compound": "CC(C)OC(=O)c1ccc2[nH]c(O)c(C(=Nc3ccc(N(C)C(=O)CN4CCN(C)CC4)cc3)c3ccccc3)c2c1", "growth": "-50.2% (active)"},
      {"compound": "COc1ccc(Cl)c([N+](=O)[O-])c1", "growth": "98.6% (inactive)"},
      {"compound": "O=C(O)C1CCCN1C(=O)OCc1ccccc1", "note": "(stereo not given)", "growth": "102% (inactive)"},
      {"compound": "COc1cc(-c2cc(=O)oc3cc(O)ccc23)c(OC)c2c1OCO2", "growth": "103% (inactive)"},
      {"compound": "COc1cc2c(O)n(CCCn3ccnc3)c3c4cnc5cccc(c(=O)c3c2cc1OC)c54", "growth": "6.68% (active)"},
      {"compound": "CCOc1ccc(NC2=C(Cl)C(=O)c3ccccc3C2=O)cc1", "growth": "32% (inactive)"},
      {"compound": "CCC1=C[C@@H]2CN(C1)Cc1c([nH]c3ccccc13)[C@@](C(=O)OC)(c1cc3c(cc1OC)N(C=O)[C@H]1[C@@](O)(C(=O)OC)[C@H](OC(C)=O)[C@]4(CC)[C@@H]5C[C@@H]5CN5CC[C@]31[C@@H]54)C2", "growth": "-19.4% (active)"},
      {"compound": "COc1cc(OC)cc(C2=C3CC[C@@H]4[C@H](CC[C@]5(C)C(=O)CC[C@@H]45)C3=CC3C(O)c4cccnc4N4C(=O)COC234)c1", "note": "(stereo not given in full)", "growth": "98% (inactive)"},
      {"compound": "O=CN1CCCCC1", "growth": "97% (inactive)"},
      {"compound": "Cn1cc(-c2cc3ncnc(Nc4ccc(CC(=O)Nc5cc(C(C)(C)C)on5)cc4)c3s2)cn1", "growth": "57.5% (inactive)"},
      {"compound": "O=C(CI)NC1Oc2ccccc2-c2oc(=O)c(-c3ccccc3)cc21", "note": "(stereo not given)", "growth": "-39.3% (active)"},
      {"compound": "O=C(CNc1c(Cl)cccc1Cl)Nc1ccc(-c2nc3ccccc3s2)cc1", "growth": "70.7% (inactive)"},
      {"compound": "ClCc1ccc(-c2ccc(Cn3cnc4c(Cl)nc(Cl)nc43)cc2)cc1", "growth": "-53.7% (active)"},
      {"compound": "O=C(NNc1nccc(Nc2ccc(S(=O)(=O)Nc3ccncc3)cc2)n1)c1ccccc1", "growth": "119% (inactive)"},
      {"compound": "N#CSCC(=O)c1ccc(Cl)cc1", "growth": "73.4% (inactive)"},
      {"compound": "CCCCCCCC/C=C/CCCCCCCC1=NC(C)(C)CN1C(C)(C)CO", "growth": "-59.8% (active)"},
      {"compound": "CC(C)(C)c1nc2c(s1)c1nc(N)ncc1c1ccc(NS(=O)(=O)c3c(F)cccc3F)c(F)c12", "growth": "79.9% (inactive)"},
      {"compound": "O=C(Nc1cccc(Cl)c1)OCC(COC(=O)Nc1cccc(Cl)c1)(COC(=O)Nc1cccc(Cl)c1)[N+](=O)[O-]", "growth": "45% (inactive)"},
      {"compound": "O=C(C[n+]1ccccc1)c1ccc2ccccc2c1", "growth": "101% (inactive)"},
      {"compound": "CC(C)Sc1nc(NN)c(C#N)c(-c2ccccc2)n1", "growth": "98.8% (inactive)"},
      {"compound": "COc1ccc(OC)c(-c2nc(SCC(=O)c3ccc(C#N)cc3)[nH]c(=O)c2C#N)c1", "growth": "106% (inactive)"},
      {"compound": "CC1=C(C#N)C(C)(C)C(C#N)=C(C)N1", "growth": "98.6% (inactive)"},
      {"compound": "N=c1ccc2nc3c(cc(N)c4ccccc43)oc-2c1", "growth": "-48.4% (active)"},
      {"compound": "C=C1C(=O)O[C@H]2[C@H]1CC/C(Cn1cc(CNCCc3c[nH]c4ccccc34)nn1)=C\\CC[C@@]1(C)O[C@@H]21", "growth": "26.1% (inactive)"},
      {"compound": "COc1cc2cc(Oc3ccc(NC(=O)Nc4cc(C(F)(F)F)cc(C(F)(F)F)c4)cc3)c(C)nc2cc1OCCN1CCOCC1", "growth": "1.68% (active)"},
      {"compound": "Oc1c(Cl)cc(Cl)cc1Sc1cc(Cl)cc(Cl)c1O", "growth": "28% (inactive) and -16.5% (active) and 52.9% (inactive)"}
    ]}
  ]
}
